Screening data deposited in PubChem by National Center for Advancing Translational Sciences (NCATS).
The list is not random: actives were taken first. Their share in the collection is about 5.9%.
TGFb inhibitor = inhibitors of TGF-b signaling; HepG2 CAGA-GFP TGF-b/SMAD3 reporter, GFP fluorescence, 18 h; TGF-beta stimulated, 500 pg/mL final; AID 588855; hit rate 1.2% among 410,000; Potency, µM (highest dose often 46.1 µM), for the others: at the top dose activity, negative = inhibition, actives largely listed as inhibitors; note: % is set by controls: 0 for no effect and ±100 for the full control effect; nearly all actives have a fitted effect of over 65% in size
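HEPG2 CAGA-GFP reporter cells (1000/well, DMEM with 1% FBS) received compounds, then recombinant TGF-beta at 500 pg/mL final for 18 hours at 37 degrees C. Per-cell GFP summed per well was normalised to unstimulated and stimulated DMSO controls before curve fitting.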
HepG2 viability = kills HepG2 cells in TGF-b inhibitor counter-screen; HepG2 CAGA-GFP viability, ATP luminescence, 18 h; Potency, µM (series often up to 46.1 µM), for inactives: at the highest dose activity change, negative = cytotoxicity, most hits filed as cytotoxic; hit rate 0.76% among 410,000
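HepG2 CAGA-GFP cells (1000/well, DMEM with 1% FBS) received compound, then TGF-beta at 500 pg/mL final, and were incubated 18 hours at 37 degrees C. Viability was read by CellTiter-Glo luminescence. Media-only wells were set as complete cell-killing and DMSO as no toxicity.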
ATXN2 expr inh = ATXN2 expression inhibition; HEK-293 ATXN2-luciferase reporter, luminescence, 24 h; hit rate 0.72% among 360,000; Potency, µM (top dose mostly 57 µM), inactives show at the highest dose activity change, negative = inhibition, hits mostly inhibitors; note: % is set by controls: 0 for no effect and ±100 for the full control effect; nearly all actives have a fitted effect of over 55% in size
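qHTS (up to 57 uM final) was run with 24 h compound exposure of reporter cells at 37 °C. Each well was multiplexed: SteadyGlo luminescence measured ATXN2-luciferase expression after a fluorogenic Gly-Phe-AFC viability readout (25 uM final).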
KB-V1 cytotox = KB-V1 MDR subline cytotoxicity; hit rate 3.4% among 400,000; KB-V1 MDR cells viability, CellTiter-Glo, 72 h; Potency, µM (doses to about 46.1 µM), usual class: cytotoxic; AID 1347076; note: % is set by controls: 0 for no effect and ±100 for the full control effect; nearly all actives have a fitted effect of over 60% in size
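qHTS viability screen in drug-selected KB-V1 MDR cells: 72 h compound treatment at 37 degrees C, ATP luminescence end point.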
ATXN viability = viability counter-screen for ATXN expression inhibitors; S2 cells (HEK-293 line with an ATXN2-luciferase reporter) viability, CellTiter-Fluor protease fluorescence, 24 h; hit rate 0.49% among 400,000; Potency, µM (doses to about 56.7 µM), hits mostly cytotoxic; note: nearly all actives have a fitted effect of over 40% in size
KB-3-1 tox = kills parental KB-3-1 adenocarcinoma cells. KB-3-1 viability, CellTiter-Glo ATP luminescence, 72 h. Potency, µM (series often up to 46.1 µM), most hits filed as cytotoxic. hit rate 1.4% among 400,000. AID 1347075; note: % is set by controls: 0 for no effect and ±100 for the full control effect; nearly all actives have a fitted effect of over 60% in size
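Parental KB-3-1 viability, qHTS format: 72 h compound exposure, 37 °C; CellTiter-Glo; media-only wells and DMSO plates as controls; concentration-effect fits on corrected data.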
* hit, by the source's call; i = inactive; u = inconclusive; x = no result shown; ! = not active in a repeat. Calls come from the whole dose curve; as a rule, active = well fitted curve in the direction sought with a large enough effect; inconclusive = small, poorly fitted or top-dose-only effect, or another doubt; inactive = no such curve, though single readings can be large; an effect the other way counts as inactive or inconclusive. Potency is the fitted concentration of half-maximal effect.

SMILES	TGFb inhibitor	HepG2 viability	ATXN2 expr inh	KB-V1 cytotox	ATXN viability	KB-3-1 tox
COc1ccc(NC(=O)CSc2nc(C)c3c(c2C#N)CCCC3)cc1	-0.9%	4.7%	-6.2%	4.61µM*	i	i
COc1cc(-c2noc(C)c2C#CC2(N)CCCCC2)cc(OC)c1OC	u	-14.4%	-2.1%	20.6µM*!	i	u
COc1cccc(NC(=O)c2ccccc2OCC(=O)Nc2ccc(Br)cc2)c1	u	-11.9%	x	i	x	i
Cc1cc(S(=O)(=O)Nc2cccc(Cl)c2)c(C)s1	2.3%	-2.7%	-17.2%	i	i	i
CCOc1ccccc1NC(C)C(=O)Nc1cc(C(F)(F)F)ccc1N1CCOCC1 (stereo not given)	u	-5.3%	-6.6%	5.8µM*	i	u
COc1cc(/C=N/NC(=O)c2cc(-c3ccccc3)nc3ccccc23)ccc1O	0.0%	-20.9%	43.1%	i	i	i
Cc1ccccc1NC(=O)N1c2ccccc2CC1C (stereo not given)	-23.7%	-7.0%	14.6%	i	i	i
Cc1c(C(=O)C(=O)N2CC=C(c3ccccc3)CC2)c2ccccc2n1C	8.0%	4.7%	-19.4%	3.66µM*	i	2.91µM*
Cc1cccc(OCC(=O)NCc2ccc3c(c2)CCN3C(=O)c2ccc(Cl)cc2)c1	6.5%	0.0%	x	i	x	i
O=C1CCCc2c(O)cccc21	x	x	57.3%	x	i	x
CC1(C(=O)NCC2CC2)Cc2c(-c3ccc4c(c3)OCO4)ccnc2O1 (stereo not given)	13.1%	-18.9%	0.0%	u	i	14.6µM*
CCOc1ccc(C(=O)NCc2ccncc2)cc1OCC	-2.2%	3.9%	-1.5%	i	u	i
COc1ccc(OC)c(CNCc2c(C(=O)O)n(Cc3cccc(F)c3)c3cc(OC)ccc23)c1	0.6%	-0.1%	16.4%	i	u	i
CN(C)CCCN(C(=O)c1ccc2c(c1)CCCC2)c1nc2ccc(Cl)cc2s1	u	-97.6%	u	10.3µM*	x	u
Cc1ccc(S(=O)(=O)/N=C2/C=C(C3C(=O)CC(C)(C)CC3=O)C(=O)c3ccccc32)cc1	u	-76.0%	17.4%	16.4µM*	i	i
COc1cc(/C=N/NC(=O)c2cccc3ccccc23)ccc1OCC(N)=O	10.7%	-40.1%	6.5%	i	i	i
CCOC(=O)c1ccc(-n2c(O)c(/C=N/NC(=O)C3COc4ccccc4O3)c3ccccc3c2=O)cc1 (stereo not given)	8.91µM*	-42.1%	-26.8%	16.4µM*	i	i
Cc1ccc2c(c1)N(CC(=O)NC1CCCc3ccccc31)C(=O)CO2 (stereo not given)	-6.1%	-9.8%	-7.7%	16.4µM*	i	i
COCCN(CC(=O)Nc1cccc(C)c1C)C(=O)C1CCN(S(=O)(=O)c2ccccc2)CC1	u	-15.9%	2.4%	9.2µM*	i	i
CCc1ccc(-c2cn3c(n2)sc2cc(C(=O)NC4CCCCCC4)ccc23)cc1	-15.2%	-3.8%	x	x	x	x
CCOc1ccc(OCC(=O)Nc2c(C(=O)Nc3ccc(C)cc3)oc3ccccc23)cc1	10.4%	-0.5%	4.3%	i	i	i
O=C1C(=O)c2c(C(=O)c3ccccc3)coc2-c2ccccc21	8.91µM*	12.6µM*	u	20.6µM*	x	u
Cc1ccc(C)c(N2CCN(CCCNC(=O)Cn3cc4c(n3)CCC(C)C4)CC2)c1 (stereo not given)	-13.1%	-0.3%	-15.3%	u	i	i
O=C(NC1CCCCCC1)c1c2c(nc3ccccc13)CCN(Cc1ccccc1)C2	8.1%	5.8%	4.3%	i	u	i
O=C(CCS(=O)(=O)c1ccccc1)N(CCCN1CCOCC1)c1nc2c(F)cccc2s1	u	-73.2%	u	u	x	u
SMILES	TGFb inhibitor	HepG2 viability	ATXN2 expr inh	KB-V1 cytotox	ATXN viability	KB-3-1 tox
COc1ccccc1NC(=O)N1CCC(c2nc3cc(C)c(C)cc3[nH]2)CC1	u	-2.8%	-1.7%	9.2µM*	i	1.64µM*
CCCCCCCCCCCCCCCC[N+](C)(C)CCN(Cc1ccc(OC)cc1)c1ncccn1	u	10µM*	35.5µM*!	i	25.1µM*!	u
Cc1cc(C)cc(C(=O)N(c2ccccn2)C(C)c2ccco2)c1 (stereo not given)	9.8%	-0.3%	-9.1%	13µM*	i	i
CN1CCN(C(=O)CCCN2C(=O)/C(=C/c3cccc(Br)c3)SC2=S)CC1	u	-26.6%	u	u	11.2µM*	u
OC(c1ccc2c(c1)CN(Cc1ccc3nsnc3c1)CCO2)C1CCCCC1 (stereo not given)	x	x	x	x	i	x
O=C(CCc1nc(-c2ccc(Cl)cc2)no1)NC1CCCCC1	-0.5%	3.0%	-8.3%	u	u	i
